In PubChem BioAssay AID1159580 (chemical genetic matrix, 2015):
Hit rate of the full screen: of about 5,500 compounds, about 2,000 (36%) were called active. Inconclusive results (about 18%) are left out. Rule as the data show it: active = normalized growth mostly below about 0.91 (no sharp cut-off); inconclusive = no clear call, values can overlap the other calls; inactive = mostly above about 0.92. The list shows a part of the results.

Experiment: chemical genetic growth profiling, strain panel (AID 1159580);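 also: tested at 20 µM; growth read once vehicle control cultures reached saturation at 30 °C; 1 = growth at the plate median or of vehicle wells; lower values mean less growth of the strain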
Conditions: S. cerevisiae deletion strains, growth OD

Measured: normalized growth

CCCN(CCc1ccccc1)C1CCc2c(O)cccc2C1 (centres undefined)
inactive: locus YAL013W, strain DEP1, hits give low values 0.992 | locus YAL040C, strain CLN3, hits give low values 1.02 | locus YCL061C, strain MRC1 (second series), hits give low values 1 | locus YDR363W, strain ESC2, hits give low values 1.02 | locus YER002W, strain NOP16, hits give low values 1 | locus YGR229C, strain SMI1, hits give low values 0.988 | locus YJR075W, strain HOC1, hits give low values 1 | locus YMR263W, strain SAP30, hits give low values 1 | locus YMR307W, strain GAS1, hits give low values 0.997 | locus YNL153C, strain GIM3, hits give low values 0.957 | locus YNL175C, strain NOP13, hits give low values 1 | locus YNL224C, strain SQS1, hits give low values 1.01 | locus YOR083W, strain WHI5 (second series), hits give low values 1.02 | locus YPL055C, strain LGE1, hits give low values 0.973
